Results reported in the supplement of paper PMC4022240.
± gives the standard deviation.

Legend:
Experiment in all cases: peptide microarray binding signal (635 nm), min-max normalized on array (fraction of array maximum); higher = stronger binding
Conditions in all cases: peptide region: H3 5-17
[1] = molecular target: T1, HaloTag-ATRX ADD domain (163-292)
T1 chain: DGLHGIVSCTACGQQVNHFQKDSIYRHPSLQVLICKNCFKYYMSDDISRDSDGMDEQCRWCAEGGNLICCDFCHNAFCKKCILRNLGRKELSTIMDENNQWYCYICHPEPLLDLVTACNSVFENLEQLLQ
Outline: (§1)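 Histone 13-mer peptide–cellulose conjugates were printed in triplicate on nitrocellulose with a Cy3 tracer, then blocked overnight at 4°C. Arrays were probed for 1 h at 4°C with biotin-labelled HaloTag reader fusions (10 nM to 1 μM) plus streptavidin-Alexa Fluor 647, or with rabbit histone antibodies (1:10,000 to 1:2,000) plus anti-rabbit Alexa 647. An Axon GenePix 4000B scanned 635 nm for signal and 532 nm for misprints. Binding signal is the triplicate-spot mean intensity, min-max scaled per library.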

[2] = molecular target: HaloTag-ING2 PHD (mouse Ing2 200-280)
Outline: as §1

[3] = molecular target: anti-H3K4me3 antibody ab8580
Outline: as §1

[4] = molecular target: anti-H3K9me3 antibody ab8898
Outline: as §1

[5] = peptide modifications: H3R8me1 H3K9ac, binder concentration: 1:2,000 dilution
[6] = peptide modifications: H3R8me1 H3K9ac, binder concentration: 1:10,000 dilution
[7] = peptide modifications: H3R8cit H3T11ph, binder concentration: 1:2,000 dilution
[8] = peptide modifications: H3R8cit H3T11ph, binder concentration: 1:10,000 dilution
[9] = peptide modifications: H3R8me1, binder concentration: 1:2,000 dilution
[10] = peptide modifications: H3R8me1, binder concentration: 1:10,000 dilution
[11] = peptide modifications: H3R8me1 H3K9me2, binder concentration: 1:2,000 dilution
[12] = peptide modifications: H3R8me1 H3K9me2, binder concentration: 1:10,000 dilution
[13] = peptide modifications: H3K14me2, binder concentration: 1:2,000 dilution
[14] = peptide modifications: H3K14me2, binder concentration: 1:10,000 dilution
[15] = peptide modifications: H3K9me3 H3T11ph, binder concentration: 1:2,000 dilution
[16] = peptide modifications: H3K9me3 H3T11ph, binder concentration: 1:10,000 dilution
[17] = peptide modifications: H3K14me3, binder concentration: 1:2,000 dilution
[18] = peptide modifications: H3K14me3, binder concentration: 1:10,000 dilution
[19] = peptide modifications: H3R8cit H3K9me2, binder concentration: 1:2,000 dilution
[20] = peptide modifications: H3R8cit H3K9me2, binder concentration: 1:10,000 dilution
[21] = peptide modifications: H3R8cit H3S10ph, binder concentration: 1:2,000 dilution
[22] = peptide modifications: H3R8cit H3S10ph, binder concentration: 1:10,000 dilution
[23] = peptide modifications: H3K14me1, binder concentration: 1:2,000 dilution
[24] = peptide modifications: H3K14me1, binder concentration: 1:10,000 dilution

Binder: QTARKSTGGKAPR [H3 5-17 Q T A Rme Kac S T G G K A P R]
- peptide microarray binding signal ([1]; peptide modifications: H3R8me1 H3K9ac, binder concentration: 50 nM): 0.0137 ± 0.00035
- peptide microarray binding signal ([1]; peptide modifications: H3R8me1 H3K9ac, binder concentration: 500 nM): 0.0307 ± 0.0019
- peptide microarray binding signal ([2]; peptide modifications: H3R8me1 H3K9ac, binder concentration: 10 nM): 0.0479 ± 0.004
- peptide microarray binding signal ([2]; peptide modifications: H3R8me1 H3K9ac, binder concentration: 100 nM): 0.0783 ± 0.0015
- peptide microarray binding signal [3, 5]: 0.0231 ± 0.0043
- peptide microarray binding signal [3, 6]: 0.0272 ± 0.0053
- peptide microarray binding signal [4, 5]: 0.0277 ± 0.0029
- peptide microarray binding signal [4, 6]: 0.0205 ± 0.00081

Binder: QTARKSTGGKAPR [H3 5-17 Q T A Rcit K S Tph G G K A P R]
- peptide microarray binding signal ([1]; peptide modifications: H3R8cit H3T11ph, binder concentration: 50 nM): 0.00404 ± 0.00028
- peptide microarray binding signal ([1]; peptide modifications: H3R8cit H3T11ph, binder concentration: 500 nM): 0.0123 ± 0.0011
- peptide microarray binding signal ([2]; peptide modifications: H3R8cit H3T11ph, binder concentration: 10 nM): 0.0179 ± 0.0072
- peptide microarray binding signal ([2]; peptide modifications: H3R8cit H3T11ph, binder concentration: 100 nM): 0.0242 ± 0.0054
- peptide microarray binding signal [3, 7]: 0.00285 ± 4.3e-05
- peptide microarray binding signal [3, 8]: 0.002511 ± 2.2e-05
- peptide microarray binding signal [4, 7]: 0.00142 ± 0.00018
- peptide microarray binding signal [4, 8]: 0.00115 ± 2e-05

Binder: QTARKSTGGKAPR [H3 5-17 Q T A Rme K S T G G K A P R]
- peptide microarray binding signal ([1]; peptide modifications: H3R8me1, binder concentration: 50 nM): 0.00589 ± 0.00021
- peptide microarray binding signal ([1]; peptide modifications: H3R8me1, binder concentration: 500 nM): 0.00448 ± 0.00015
- peptide microarray binding signal ([2]; peptide modifications: H3R8me1, binder concentration: 10 nM): 0.0037 ± 7.9e-05
- peptide microarray binding signal ([2]; peptide modifications: H3R8me1, binder concentration: 100 nM): 0.00262
- peptide microarray binding signal [3, 9]: 0.0014 ± 0.00011
- peptide microarray binding signal [3, 10]: 0.00417 ± 0.00061
- peptide microarray binding signal [4, 9]: 0.00305 ± 0.00038
- peptide microarray binding signal [4, 10]: 0.00755 ± 0.00014

Binder: QTARKSTGGKAPR [H3 5-17 Q T A Rme Kme2 S T G G K A P R]
- peptide microarray binding signal ([1]; peptide modifications: H3R8me1 H3K9me2, binder concentration: 50 nM): 0.00934 ± 0.00073
- peptide microarray binding signal ([1]; peptide modifications: H3R8me1 H3K9me2, binder concentration: 500 nM): 0.0296 ± 0.00077
- peptide microarray binding signal ([2]; peptide modifications: H3R8me1 H3K9me2, binder concentration: 10 nM): 0.0501 ± 0.013
- peptide microarray binding signal ([2]; peptide modifications: H3R8me1 H3K9me2, binder concentration: 100 nM): 0.0426 ± 0.0023
- peptide microarray binding signal [3, 11]: 0.0281 ± 0.0026
- peptide microarray binding signal [3, 12]: 0.0231 ± 0.00029
- peptide microarray binding signal [4, 11]: 0.175 ± 0.029
- peptide microarray binding signal [4, 12]: 0.0879 ± 0.0073

Binder: QTARKSTGGKAPR [H3 5-17 Q T A R K S T G G Kme2 A P R]
- peptide microarray binding signal ([1]; peptide modifications: H3K14me2, binder concentration: 50 nM): 0.00956 ± 0.00084
- peptide microarray binding signal ([1]; peptide modifications: H3K14me2, binder concentration: 500 nM): 0.0335 ± 0.0014
- peptide microarray binding signal ([2]; peptide modifications: H3K14me2, binder concentration: 10 nM): 0.0584 ± 0.011
- peptide microarray binding signal ([2]; peptide modifications: H3K14me2, binder concentration: 100 nM): 0.077 ± 0.0071
- peptide microarray binding signal [3, 13]: 0.044 ± 0.004
- peptide microarray binding signal [3, 14]: 0.0224 ± 0.0035
- peptide microarray binding signal [4, 13]: 0.0137 ± 0.00078
- peptide microarray binding signal [4, 14]: 0.00715 ± 0.00071

Binder: QTARKSTGGKAPR [H3 5-17 Q T A R Kme3 S Tph G G K A P R]
- peptide microarray binding signal ([1]; peptide modifications: H3K9me3 H3T11ph, binder concentration: 50 nM): 0.00737 ± 0.0032
- peptide microarray binding signal ([1]; peptide modifications: H3K9me3 H3T11ph, binder concentration: 500 nM): 0.00981 ± 0.0012
- peptide microarray binding signal ([2]; peptide modifications: H3K9me3 H3T11ph, binder concentration: 10 nM): 0.00352 ± 0.00053
- peptide microarray binding signal ([2]; peptide modifications: H3K9me3 H3T11ph, binder concentration: 100 nM): 0.00539 ± 0.0012
- peptide microarray binding signal [3, 15]: 0.00485 ± 0.00012
- peptide microarray binding signal [3, 16]: 0.00747 ± 0.0029
- peptide microarray binding signal [4, 15]: 0.215 ± 0.078
- peptide microarray binding signal [4, 16]: 0.229 ± 0.095

Binder: QTARKSTGGKAPR [H3 5-17 Q T A R K S T G G Kme3 A P R]
- peptide microarray binding signal ([1]; peptide modifications: H3K14me3, binder concentration: 50 nM): 0.00931 ± 0.00042
- peptide microarray binding signal ([1]; peptide modifications: H3K14me3, binder concentration: 500 nM): 0.0186 ± 0.0016
- peptide microarray binding signal ([2]; peptide modifications: H3K14me3, binder concentration: 10 nM): 0.0256 ± 0.00028
- peptide microarray binding signal ([2]; peptide modifications: H3K14me3, binder concentration: 100 nM): 0.0377 ± 0.0028
- peptide microarray binding signal [3, 17]: 0.0987 ± 0.029
- peptide microarray binding signal [3, 18]: 0.0663 ± 0.0053
- peptide microarray binding signal [4, 17]: 0.0574 ± 0.00077
- peptide microarray binding signal [4, 18]: 0.0328 ± 0.0018

Binder: QTARKSTGGKAPR [H3 5-17 Q T A Rcit Kme2 S T G G K A P R]
- peptide microarray binding signal ([1]; peptide modifications: H3R8cit H3K9me2, binder concentration: 50 nM): 0.0094 ± 0.00026
- peptide microarray binding signal ([1]; peptide modifications: H3R8cit H3K9me2, binder concentration: 500 nM): 0.0211 ± 0.0019
- peptide microarray binding signal ([2]; peptide modifications: H3R8cit H3K9me2, binder concentration: 10 nM): 0.0388 ± 0.00083
- peptide microarray binding signal ([2]; peptide modifications: H3R8cit H3K9me2, binder concentration: 100 nM): 0.0648 ± 0.0026
- peptide microarray binding signal [3, 19]: 0.016 ± 0.0013
- peptide microarray binding signal [3, 20]: 0.0193 ± 0.00081
- peptide microarray binding signal [4, 19]: 0.271 ± 0.036
- peptide microarray binding signal [4, 20]: 0.197 ± 0.037

Binder: QTARKSTGGKAPR [H3 5-17 Q T A Rcit K Sph T G G K A P R]
- peptide microarray binding signal ([1]; peptide modifications: H3R8cit H3S10ph, binder concentration: 50 nM): 0.00417 ± 0.00041
- peptide microarray binding signal ([1]; peptide modifications: H3R8cit H3S10ph, binder concentration: 500 nM): 0.0107 ± 0.0011
- peptide microarray binding signal ([2]; peptide modifications: H3R8cit H3S10ph, binder concentration: 10 nM): 0.00949 ± 0.0015
- peptide microarray binding signal ([2]; peptide modifications: H3R8cit H3S10ph, binder concentration: 100 nM): 0.0187 ± 0.0059
- peptide microarray binding signal [3, 21]: 0.00211 ± 0.00036
- peptide microarray binding signal [3, 22]: 0.00194 ± 0.00019
- peptide microarray binding signal [4, 21]: 0.00183 ± 0.00048
- peptide microarray binding signal [4, 22]: 0.00133 ± 7.9e-05

Binder: QTARKSTGGKAPR [H3 5-17 Q T A R K S T G G Kme A P R]
- peptide microarray binding signal ([1]; peptide modifications: H3K14me1, binder concentration: 50 nM): 0.0197 ± 0.00048
- peptide microarray binding signal ([1]; peptide modifications: H3K14me1, binder concentration: 500 nM): 0.047 ± 0.0024
- peptide microarray binding signal ([2]; peptide modifications: H3K14me1, binder concentration: 10 nM): 0.0957 ± 0.02
- peptide microarray binding signal ([2]; peptide modifications: H3K14me1, binder concentration: 100 nM): 0.0987 ± 0.016
- peptide microarray binding signal [3, 23]: 0.0306 ± 0.0089
- peptide microarray binding signal [3, 24]: 0.0289 ± 0.0032
- peptide microarray binding signal [4, 23]: 0.0125 ± 0.0013
- peptide microarray binding signal [4, 24]: 0.0104 ± 0.0012
